The text below walks through data of PubChem BioAssay (NCI).

Assay in all cases: NCI-60 one-dose screen, 48 h (100 = growth as untreated, 0 = no growth, -100 = all killed)
In assay [1] the test system is HCT-15 colon. The conditions noted are these: 10 µM unless noted.
Assay [2] relates to HT29 colon. Particulars: 10 µM unless noted.
Assay [3] has as its system SNB-19 CNS. Particulars: 10 µM unless noted.
The subject of assay [4] is U251 CNS. The conditions noted are these: 10 µM unless noted.
Assay [5] concerns PC-3 prostate. Particulars: 10 µM unless noted.
Assay [6] has as its system SK-MEL-5 melanoma. Particulars: 10 µM unless noted.
The test system of assay [7] is UACC-62 melanoma. The conditions noted are these: 10 µM unless noted.
Assay [8] deals with LOX IMVI melanoma. Particulars: 10 µM unless noted.
The subject of assay [9] is SK-MEL-28 melanoma. The conditions noted are these: 10 µM unless noted.
The test system of assay [10] is EKVX NSCLC. Particulars: 10 µM unless noted.
Assay [11] has as its system SN12C renal. Particulars: 10 µM unless noted.
For assay [12], the system named is UO-31 renal. Particulars: 10 µM unless noted.
Assay [13] has as its system TK-10 renal. The conditions noted are these: 10 µM unless noted.
For assay [14], the system named is ACHN renal. The conditions noted are these: 10 µM unless noted.
Assay [15] concerns CAKI-1 renal. Particulars: 10 µM unless noted.
In assay [16] the test system is A498 renal. The conditions noted are these: 10 µM.
Assay [17] deals with HL-60(TB) leukemia. Particulars: 10 µM unless noted.
For assay [18], the system named is SK-MEL-2 melanoma. Particulars: 10 µM unless noted.
The subject of assay [19] is CCRF-CEM leukemia. The conditions noted are these: 10 µM unless noted.

Compounds without any hit were thinned out: in the full panel of roughly 83,000, 20% have a hit.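 A percent growth of 40 corresponds to 60% growth inhibition; 0 means no net growth; -100 means all cells died. Active threshold: below 10.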 Unmarked numbers belong to inactive results. Activity calls are given as the source filed them.

`CCN(CC)c1ccc2c(c1)OC(N)=C(C#N)C2c1cc(OC)c2c(c1)OCO2` (stereo not drawn): the growth in assay [1] is 16.1%; in assay [2], -9.44% (active); in assay [3] it was 40.1%; in assay [4], 12.5%; in assay [5], 30.9%; in assay [6] it was -29.6% (active). The growth in assay [7] was 31.8%; in assay [8] it was 23.2%; in assay [9], 72.2%; in [10], 41.7%; in assay [11], 15.1%; in [12], 34.7%. The growth is 59.3% in assay [13]; 21.4% in assay [14]; 32.7% in assay [15]; -4% (active) in assay [16]; 13% in assay [17].

For the compound `O=c1[nH]cc(N(CCCl)CCCl)c(=O)[nH]1`, the growth was 75.6% in [1]; 63.4% in [2]; 65.1% in [3]; 64.7% in assay [4]; 49.5% in assay [5]; 82% in [6]. The growth in assay [7] was 64%; in assay [8], 46%; in assay [18], 102%; in assay [10], 101%; in assay [11] it was 59.3%; in assay [12], 42.9%. Besides, the growth in assay [13] is 86.8%; in [14], 15.5%; in [15], 12.8%; in assay [16] it was 101%; in assay [17], -9.89% (active).

Consider `CC(=O)OC1CCC2C3CCC4=C/C(=N/OC(=O)c5ccc(N(CCCl)CCCl)cc5)CCC4(C)C3CC(C)C12` (stereo not drawn), for which the growth is 71.6% in [1]; 46.8% in [2]; 62.9% in [3]; 59.3% in assay [4]; 77.1% in assay [5]; 67.5% in assay [6]. For the same compound, the growth is 72.5% in assay [7]; 15.5% in [8]; 108% in [9]; 104% in [18]; 72.6% in assay [11]; -32% (active) in assay [12]. The growth is 92.6% in assay [13]; 58.1% in [14]; 73.9% in assay [15]; 63.3% in [16]; 33.7% in assay [17]; 14.8% in assay [19].

For the compound `CC(=O)OCC1O[C@@H]([S-])C(OC(C)=O)[C@H](OC(C)=O)[C@@H]1OC(C)=O.[Au+].c1ccc(CN2[CH-]N(Cc3ccccc3)C(c3ccccc3)=C2c2ccccc2)cc1`, the growth in assay [1] is -63% (active); in assay [2], 50.3%; in [3], 36.8%; in assay [4], -59.3% (active); in [5] it was 39.4%; in [6], 48.5%. For the same compound, the growth in [7] was 8.41% (active); in assay [8] it was -65.7% (active); in [9], -56.8% (active); in [11] it was 23.6%; in [12], 45%; in assay [13], 29.6%. Also, the growth was 30.1% in assay [14], 42.1% in [16] and 7.57% (active) in assay [19].

Regarding `CCOC(=O)CCC(NC(=O)C(Cc1ccc(N(CCCl)CCCl)cc1)NC=O)C(=O)OCC` (stereo not drawn), the growth is 36.3% in assay [1]; 62.3% in assay [2]; 48.4% in assay [4]; -70.1% (active) in assay [6]; -37.7% (active) in assay [7]; -78.3% (active) in assay [8]. Moreover, the growth in assay [9] is -29.9% (active); in [18], -64.3% (active); in [10] it was 55.4%; in assay [11], 3.28% (active); in [13], 111%; in [14], -33.9% (active). The growth is 10.5% in assay [15], 128% in assay [16], 9.37% (active) in assay [17] and 17.6% in assay [19].

For `Cc1ccc(C(=O)NCCCOc2ccc(N3C(N)=NC(N)=NC3(C)C)cc2Cl)cc1S(=O)(=O)F`, the growth was 102% in [1]; 59.4% in [2]; 72.2% in assay [3]; 37.6% in assay [4]; 28.5% in assay [5]; 32.9% in [6]. Moreover, the growth in assay [7] is 30.1%; in assay [8] it was 26.7%; in assay [18] it was 70.1%; in [10], 79.3%; in assay [11], 35.2%; in [13] it was 103%. Also, the growth in assay [14] is 110%; in [16], 118%; in assay [17], 30.2%; in [19], 55.1%.

In the case of `COc1ccc(C(=O)c2cc(OC)c(OC)c(OC)c2)cc1OC(C)=O`, the growth is 12.7% in assay [1]; 18.8% in [2]; 28.3% in [3]; 6.47% (active) in assay [4]; 14.1% in [5]; -35.1% (active) in [6]. Further, the growth in assay [7] is 38.9%; in [8], 19.7%; in assay [9] it was 56.6%; in assay [10], 68.7%; in assay [11], 29.5%; in assay [12], 39.6%. The growth in [13] was 74.8%; in assay [14], 36.7%; in [16] it was 49.8%; in [17], -37.1% (active); in assay [19], 13.8%.

In the case of `ClCCN(CCCl)c1ccc(/C=N/Nc2ncnc3nc[nH]c23)cc1`, the growth was 95% in [1]; 77.5% in [2]; 82% in assay [3]; 67.6% in [4]; 232% in assay [5]; 75% in assay [6]. The growth in [7] was 74%; in [8], 65.8%; in assay [9] it was 117%; in assay [10] it was 85.1%; in [11], 67.2%; in assay [12], 54.2%. Besides, the growth in assay [13] is 113%; in assay [14] it was 74.8%; in assay [15], 64%; in [16], 98.4%; in [17], 92%; in assay [19] it was 42.4%.

Regarding `O=C1CN=C(c2ccc(Cl)cc2)c2sccc2N1`, the growth in assay [1] was 98.6%; in [2], 100%; in [3], 96.6%; in [4], 101%; in assay [5] it was 98.6%; in assay [6], 99.5%. Further, the growth in assay [7] was 91.6%; in assay [8], 95.3%; in [9], 105%; in assay [11], 96.2%; in assay [12] it was 84.6%; in assay [13], 99.7%. Further, the growth in assay [14] was 104%; in [15], 97.9%; in [16] it was 102%; in [17] it was 98.3%; in assay [19], 97.4%.

As for `NC1CC2CCCCC2CC1(O)c1ccccc1` (stereo not drawn), the growth in assay [1] is 102%; in assay [2], 102%; in assay [3], 103%; in assay [4], 96.4%; in assay [6], 102%; in assay [7] it was 105%. The growth is 91.9% in assay [8]; 111% in [9]; 100% in [18]; 101% in [11]; 83.9% in [12]; 96.6% in assay [13]. Also, the growth in assay [14] is 104%; in assay [15] it was 107%; in assay [16], 89.8%; in [17] it was 91.1%; in assay [19] it was 96%.
